Here are results for 72 compounds from PubChem BioAssay AID1259421 (Broad Institute, 2018).

Each structure is given as a SMILES string. Several values for one entry are separate records, joined by “and”; a condition that tells them apart may be missing. Identical values can stand only once. About 610 (9.5%) of roughly 6,400 compounds were called active. Rule as the data show it: active = activity change below about -70%; inconclusive = no clear call, values can overlap the other calls; inactive = above that. This excerpt belongs to a sample that is enriched for actives. A structure can be active in one record and inactive in another.

This test can be described thus: Toxoplasma gondii ME49Luc growth in HeLa cells, luciferase, no IFN-y, primary screen (AID 1259421). The settings on record: T. gondii ME49Luc in HeLa, 72 h, stronger effect = lower value, concentration not given here.
For `Cc1nnc2n1-c1sc(CCC(=O)N3CCOCC3)cc1C(c1ccccc1Cl)=NC2`, the activity change, negative = inhibition is 10% (inactive) and 7.36% (inactive).

Consider `C[N+]1(C)CCc2cc3c(cc2[C@H]1C1OC(=O)c2c1ccc1c2OCO1)OCO3` (some centres not stated), for which the activity change, negative = inhibition was 9.96% (inactive).

For `O=C1Nc2ccc(Cl)cc2C(c2ccccc2Cl)=NC1O` (configuration not stated), the activity change, negative = inhibition was 5.64% (inactive).

With `CC(=O)OC1CC[C@@]2(C)C(CCC3C2CC[C@]2(C)C(C4=CC(=O)OC4)C(OC(C)=O)CC32O)C1` (some centres not stated), the activity change, negative = inhibition was -91.6% (active).

For `C=CCN1CC[C@]23c4c5ccc(O)c4OC2C(=O)CC[C@@]3(O)[C@H]1C5` (some centres not stated), the activity change, negative = inhibition is 4.78% (inactive).

As to `Cc1cccc(Cc2cnc[nH]2)c1C`, the activity change, negative = inhibition is 32.1% (inactive).

For the compound `O=C1CCC[C@@H]2[C@@H]3CCCN4CCC[C@H](CN12)[C@@H]34`, the activity change, negative = inhibition was 15.2% (inactive).

Regarding `CN1C[C@@H](NS(=O)(=O)N(C)C)C[C@@H]2c3cccc4c3c(cn4C)C[C@H]21`, the activity change, negative = inhibition was 14.9% (inactive).

For the compound `CC(C)C[C@H](NC(=O)[C@H](Cc1ccccc1)NC(=O)CNC(=O)[C@H](C)NC(=O)[C@@H](N)Cc1ccc(O)cc1)C(=O)O`, the activity change, negative = inhibition was 15.2% (inactive).

As to `CCC[C@@H]1CC2=CC(=O)CC[C@]2(C)[C@H]2CC[C@@]3(C)[C@@H](CC[C@@]3(O)CCC(=O)O)[C@H]12`, the activity change, negative = inhibition is 17.5% (inactive).

Take `CC(=O)C1CCC2C3CCC4C[C@H](O)CCC4(C)C3C[C@H](O)C12C` (some centres not stated): the activity change, negative = inhibition is 3.84% (inactive).

With `CC(=O)O[C@H]1C(=O)[C@@]2(C)C([C@H](OC(=O)c3ccccc3)[C@]3(O)C[C@H](O)C(C)=C1C3(C)C)[C@]1(OC(C)=O)CO[C@@H]1C[C@@H]2O` (some centres not stated), the activity change, negative = inhibition was -56.1% (inactive).

With `C=C1[C@@H](C)[C@H]2[C@H](Cc3ccccc3)NC(=O)[C@]23OC(=O)/C=C\[C@H](O)CCC[C@@H](C)C/C=C/[C@H]3[C@@H]1O`, the activity change, negative = inhibition is -85.5% (active).

As to `C[C@H]1OC(O[C@H]2[C@@H](O)CC(O[C@H]3[C@@H](O)C[C@H](O[C@H]4CC[C@]5(C)C6CC[C@]7(C)[C@@H](C8=CC(=O)OC8)[C@@H](O)C[C@]7(O)[C@@H]6CC[C@@H]5C4)O[C@@H]3C)O[C@@H]2C)C[C@H](O)C1O` (some centres not stated), the activity change, negative = inhibition was -71.3% (active).

Turning to `CC1OC(OC2CC(O)C3(CO)C4C(O)CC5(C)C(C6=CC(=O)OC6)CCC5(O)C4CCC3(O)C2)C(O)C(O)C1O` (configuration not stated), the activity change, negative = inhibition was -83.7% (active).

With `CN1C(=O)CC(=O)N(c2ccccc2)c2cc(Cl)ccc21`, the activity change, negative = inhibition is 7.34% (inactive).

For the compound `CCN1C[C@]2(OC(=O)c3ccccc3NC(C)=O)CCC(OC)[C@]34C1[C@H](CC23)[C@@]1(O)CC(OC)[C@H]2CC4C1(O)[C@H]2OC` (some centres not stated), the activity change, negative = inhibition was -6.02% (inactive).

For `Oc1ccc2c3c1OC1c4[nH]c5ccccc5c4CC4(O)C(C2)N(CC2CC2)CCC314` (configuration not stated), the activity change, negative = inhibition is 6.33% (inactive).

As for `C=CCN1CCC23c4c5ccc(O)c4OC2/C(=N\NC(=O)c2ccccc2)CCC3(O)C1C5` (configuration not stated), the activity change, negative = inhibition was 25.6% (inactive).

As to `CC(C)(C)[C@]1(O)C[C@@H]2OC(=O)C[C@@]23C(=O)O[C@@H]2OC(=O)[C@H](O)C213` (some centres not stated), the activity change, negative = inhibition was 7.37% (inactive).

With `CC(=O)[C@H]1CC[C@H]2[C@@H]3CC[C@H]4C[C@H](O)CC[C@]4(C)[C@H]3C(=O)C[C@]12C`, the activity change, negative = inhibition is 12.1% (inactive).

As to `CC(=O)O[C@H]1C[C@H](O[C@H]2[C@@H](O)C[C@H](O[C@H]3[C@@H](O)C[C@H](O[C@H]4CC[C@@]5(C)C(CCC6C5C[C@@H](O)[C@]5(C)[C@@H](C7=CC(=O)OC7)CC[C@]65O)C4)O[C@@H]3C)O[C@@H]2C)O[C@H](C)[C@H]1O[C@@H]1O[C@H](CO)[C@@H](O)[C@H](O)[C@H]1O` (some centres not stated), the activity change, negative = inhibition is -75.3% (active) and -89.3% (active).

For `COC(=O)N1CCN(C(=O)Cc2ccc(Cl)c(Cl)c2)C(CN2CCCC2)C1` (configuration not stated), the activity change, negative = inhibition is 6.7% (inactive).

Take `CO[C@@H]1C(O)[C@H](O[C@H]2CC[C@@]3(C=O)[C@H](CC[C@@H]4[C@@H]3CC[C@]3(C)[C@@H](C5=CC(=O)OC5)CC[C@]43O)C2)OC(C)[C@@H]1O` (some centres not stated): the activity change, negative = inhibition is -73.9% (active).

`N[C@]1(C(=O)O)CC[C@@H](C(=O)O)C1` (racemic): the activity change, negative = inhibition was 3.76% (inactive).

Regarding `CN1C2CCC1CC(OC(c1ccccc1)c1ccc(Cl)cc1)C2` (configuration not stated), the activity change, negative = inhibition was -51.9% (inactive) and 41.6% (inactive).

For `C=C[C@H]1CN2CC[C@H]1C[C@@H]2[C@H](O)c1ccnc2ccccc12`, the activity change, negative = inhibition is -7.58% (inactive).

Regarding `COC1(C[S@@](=O)c2ccccc2)CCN(CCc2c[nH]c3ccc(F)cc23)CC1`, the activity change, negative = inhibition was 22.1% (inactive).

As for `CC(C)(C)c1cc(C=C(C#N)C#N)cc(C(C)(C)C)c1O`, the activity change, negative = inhibition was -90.8% (active) and -88.7% (active).

For the compound `CC(C)(C)NCC(O)COc1cccc2[nH]c(C#N)cc12` (configuration not stated), the activity change, negative = inhibition was -74.6% (active).

For the compound `C/C(=C/C=C/[C@@H](C)C(=O)O)[C@H]1CN[C@H](C(=O)O)[C@H]1CC(=O)O`, the activity change, negative = inhibition was 4.56% (inactive).

As for `CC(C)(C)c1cc(C=C(C#N)C#N)cc(Br)c1O`, the activity change, negative = inhibition is -39.2% (inactive).

With `CC(C)(C)c1o[nH]c(=O)c1CC(N)C(=O)O` (configuration not stated), the activity change, negative = inhibition is -79.9% (active) and 9.91% (inactive).

Regarding `C=C[C@H]1CN2CC[C@H]1C[C@@H]2[C@@H](OC(=O)OCC)c1ccnc2ccc(OC)cc12`, the activity change, negative = inhibition is 7.12% (inactive) and 13% (inactive).

As to `CC(=O)O[C@H]1C[C@@H](OC(C)=O)C(C)(C)C2C[C@@H](OC(C)=O)[C@]3(C)C(CC[C@@]4(C)[C@H](c5ccoc5)C(=O)[C@H]5O[C@]543)[C@]21C` (some centres not stated), the activity change, negative = inhibition was 11.1% (inactive).

For the compound `CC1(C)C(=O)C=C[C@@]2(C)C1C[C@@H](O)[C@]1(C)C2CC[C@@]2(C)[C@H](c3ccoc3)OC(=O)[C@H]3O[C@]321` (some centres not stated), the activity change, negative = inhibition was 13.2% (inactive).

On to `Cc1[nH]c2ccc(Cl)cc2c1C1=CCNCC1`, for which the activity change, negative = inhibition was 8.93% (inactive) and 11.2% (inactive).

`C[C@]12CC[C@@H](O)C[C@@H]1CC[C@@H]1[C@@H]2CC[C@]2(C)[C@@H](C(=O)CO)CC[C@@H]12`: the activity change, negative = inhibition was 8.82% (inactive).

On to `COc1ccc2c(c1O)-c1cc(O)cc3c1[C@@H](C2)N(C)CC3`, for which the activity change, negative = inhibition is -5.61% (inactive).

Take `O=C(O)CCCCCCNC1c2ccccc2CCc2ccccc21`: the activity change, negative = inhibition was 30.7% (inactive).

As to `OC12C3C4CC5C6C4C1C6C(C53)N2CCc1cccc(F)c1` (configuration not stated), the activity change, negative = inhibition is 18.7% (inactive) and 6.8% (inactive).

In the case of `O=C(N[C@H]1CN2CCC1CC2)c1ccc(Cl)cc1`, the activity change, negative = inhibition was 10.2% (inactive) and 9.22% (inactive).

As to `C[C@]12CC[C@H](O)C[C@@H]1CC[C@@H]1[C@H]2CC[C@]2(C)C(=O)CC[C@@H]12`, the activity change, negative = inhibition was 6.71% (inactive).

With `Oc1ccc2c3c1O[C@H]1c4[nH]c5ccccc5c4C[C@@]4(O)C(C2)N(CC2CC2)CC[C@]314`, the activity change, negative = inhibition is 10.7% (inactive).

For the compound `CCCCCCC(C)(C)c1ccc(C2CC(O)CCC2CCCO)c(O)c1` (configuration not stated), the activity change, negative = inhibition was 0.246% (inactive).

On to `CC(C)(c1ccc(OCC2CO2)cc1)c1ccc(OCC2CO2)cc1` (configuration not stated), for which the activity change, negative = inhibition was 9.89% (inactive).

On to `C=CC[C@@]1(O)CC[C@H]2[C@@H]3CCC4=CC(=O)CCC4=C3C=C[C@@]21C`, for which the activity change, negative = inhibition is 9.86% (inactive).

`CCC(CO)(C(=O)OC1CC2CCC(C1)[N+]2(C)C)c1ccccc1` (configuration not stated): the activity change, negative = inhibition is 0.204% (inactive).

`O=C1CCC2(O)C3Cc4ccc(O)c5c4C2(CCN3CC2CC2)C1O5` (configuration not stated): the activity change, negative = inhibition was 10.3% (inactive).

With `Cc1nnc2n1-c1ccc(Cl)cc1C(c1ccccc1Cl)=NC2`, the activity change, negative = inhibition was 18.7% (inactive).

On to `C#CCN1C(C)=C(C(=O)CCO)C(c2cccc(-n3oo3)c2)C(C(=O)OC)=C1C` (configuration not stated), for which the activity change, negative = inhibition is 11.7% (inactive).

As for `CO[C@H]1[C@H](O)[C@@H](O[C@H]2CC[C@]3(C=O)C4CC[C@]5(C)[C@@H](C6=CC(=O)OC6)CC[C@]5(O)C4CC[C@@H]3C2)O[C@@H](C)[C@@H]1O` (some centres not stated), the activity change, negative = inhibition was -88% (active).

For `CC1=CC[C@@H]2[C@@H](C1)c1c(O)cc(CC#CCCCNS(C)(=O)=O)cc1OC2(C)C`, the activity change, negative = inhibition is 17.8% (inactive).

Consider `Nc1ccc([As](=O)(O)O)cc1`, for which the activity change, negative = inhibition is 2.94% (inactive).

On to `Cc1[nH]cnc1CCN`, for which the activity change, negative = inhibition was 7.41% (inactive).

For `CC(=O)OC[C@]12CCC(C)=C[C@H]1O[C@@H]1[C@H](O)[C@@H](OC(C)=O)[C@@]2(C)[C@@]12CO2`, the activity change, negative = inhibition is -82.7% (active).

Turning to `CN1C2CCC1CC(OC(c1ccc(F)cc1)c1ccc(F)cc1)C2` (configuration not stated), the activity change, negative = inhibition is 22.3% (inactive) and 38.4% (inactive).

As to `C[C@]12CCC3[C@@H](CC[C@@H]4C[C@H](O)CC[C@]34C)[C@@H]1CCC2=O` (some centres not stated), the activity change, negative = inhibition is 8.25% (inactive).

Take `CN1[C@@H]2CC[C@H]1CC(OC1c3ccccc3CCc3ccccc31)C2` (some centres not stated): the activity change, negative = inhibition is 15.8% (inactive).

As to `COc1ccc2c(c1OC)CN1CCc3cc4c(cc3C1C2)OCO4` (configuration not stated), the activity change, negative = inhibition was 15.2% (inactive).

For the compound `COC(=O)NC(=S)Nc1ccccc1NC(=S)NC(=O)OC`, the activity change, negative = inhibition is 8.42% (inactive) and 11.6% (inactive).

`C/C(=C\C(N)C(=O)O)CP(=O)(O)O` (configuration not stated): the activity change, negative = inhibition was -4.78% (inactive).

Take `NC(=O)C[S@@](=O)C(c1ccccc1)c1ccccc1`: the activity change, negative = inhibition was 3.02% (inactive).

In the case of `C[C@@H]1O[C@@H](O[C@H]2C[C@@H](O)[C@]3(CO)C4C(CC[C@]3(O)C2)[C@@]2(O)CC[C@H](C3=CC(=O)OC3)[C@@]2(C)C[C@H]4O)[C@H](O)[C@H](O)[C@H]1O` (some centres not stated), the activity change, negative = inhibition was -88.6% (active).

`C[Se]C[C@H](N)C(=O)O`: the activity change, negative = inhibition is 10.4% (inactive).

On to `CN=C(NS(=O)(=O)c1ccc(Cl)cc1)N1C[C@H](c2ccccc2)C(c2ccc(Cl)cc2)=N1`, for which the activity change, negative = inhibition is 38.2% (inactive).

As for `CC(C)[C@@H](CN1CC[C@@](C)(c2cccc(O)c2)[C@@H](C)C1)NC(=O)[C@H]1Cc2ccc(O)cc2CN1`, the activity change, negative = inhibition is 7.74% (inactive).

`CCCN1CCCC2Cc3[nH]ncc3CC21` (configuration not stated): the activity change, negative = inhibition is 1.31% (inactive).

As for `CO[C@H]1CCC(O[C@H]2CC([C@]3(C)CC[C@]4(C[C@H](O)[C@@H](C)[C@@H]([C@@H](C)/C=C(\C)C(=O)[C@H](C)C[C@H](C)C(=O)O)O4)O3)O[C@]3(O[C@@H](C4O[C@@](O)(CO)[C@H](C)C[C@@H]4C)C[C@@H]3C)[C@@H]2C)O[C@@H]1C` (some centres not stated), the activity change, negative = inhibition was -83.8% (active).

For the compound `O=C(O)c1ccccn1.O=C(O)c1ccccn1.O=C(O)c1ccccn1.[Cr]`, the activity change, negative = inhibition was 10.5% (inactive).

Turning to `COC1C(O)CC(OC2C(O)CC(OC3C(O)CC(OC4CCC5(C)C(CCC6[C@@H]5CC(O)C5(C)C(C7=CC(=O)OC7)CCC65O)C4)OC3C)OC2C)OC1C` (some centres not stated), the activity change, negative = inhibition was -82.4% (active).

As to `Clc1cccc(SC2CCNCC2)n1`, the activity change, negative = inhibition was 18.6% (inactive).
